# L major viab: Leishmania major promastigote growth inhibition; Leishmania major promastigotes, resazurin fluorescence viability; inhibition, % at 10 µM; actives 9% (n = 200,000); AID 1063; in the data active = inhibition above about 50%;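 note: promastigotes grown with compound for 44 hours at 28 °C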
# Insulin prom inh: TRM-6 insulin promoter activity inhibition; TRM-6 cells (human fetal islet line), insulin promoter-eGFP reporter, imaging; reporter expression induced with tamoxifen; inhibition, % at 2 µM; actives 0.9% (n = 130,000); AID 1273;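 active = inhibition above the mean plus 3 SD, with well images judged a real hit on visual review, cut at about 60% in these data, passing the limit was not always enough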
# WT yeast gro inh: growth inhibition of WT yeast, mitochondrial fusion screen | mitochondrial fusion phenotypic screen, WT strain | inhibition, % at 10 µM | actives 2.1% (n = 190,000) | AID 1362; in the data active = inhibition above about 58%; tested in S. cerevisiae
# Insulin prom up: MIN6 insulin promoter up-regulation. actives 0.3% (n = 190,000). z-score at 5 µM. MIN6 insulin promoter-GFP reporter, high-content imaging; hits give high values. AID 1625;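 active = z-score above 3 at 5 µM with at least 500 cells counted in the well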
# Autophagy mod: autophagy modulation, high-content screen; calls only at 10 µM (by protocol); actives 0.98% (n = 190,000); MEF GFP-LC3 puncta imaging; test concentration mostly 10 µM; AID 463193;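 active = percentage of spot-positive cells more than 3 SD above its plate mean, without a fluorescence outlier flag or 80% toxicity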;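 note: spot-positive cell cutoff set from DMSO-treated cells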
# Starred values were filed as active, the others as inactive; i = inactive; / = no result given; + = active, no number. In the library only some 11% were active in any assay of this set; here they are far more common.
SMILES,L major viab,Insulin prom inh,WT yeast gro inh,Insulin prom up,Autophagy mod
CC(C)CC(NC(=O)c1ccc(Cl)cc1)C(=O)OCc1cc([N+](=O)[O-])cc2c1OCOC2 (stereo not drawn),5,/,7,-0.11,i
Cc1noc2ncnc(N3CCN(c4cccc(Cl)c4)CC3)c12,12,/,61*,-0.41,i
COc1cccc(C(=O)N2CCN(C3CCC(c4ccccc4)CC3)CC2)c1OC (stereo not drawn),100*,/,-20,-1.8,i
C=CCn1cnc2c(c1=O)c1nc3ccccc3nc1n2/N=C/c1cc(OC)c(OC)c(OC)c1,100*,0,-2,-0.59,+
Cc1sc(NC(=O)CN2CCN(c3ccccn3)CC2)c(C#N)c1C,6,-180,-1,/,i
CCN(CC)C(=O)c1c(Cl)nc(C)c([N+](=O)[O-])c1C,-3,-20,-7,-0.39,i
CCC(=O)N1CCc2cc(S(=O)(=O)NC(Cc3ccccc3)C(=O)NC3CCCC3)ccc21 (stereo not drawn),11,/,-5,-0.98,i
COc1ccc(S(=O)(=O)Nc2ccc(F)cc2)cc1N(C)S(=O)(=O)c1ccc(Cl)cc1,100*,/,17,0.92,i
CC(=O)Nc1cccc(C(=O)N/N=C/c2ccccc2F)c1,83*,24,-7,0.77,i
COC(=O)c1cc(C(=O)c2ccc(Cl)cc2)n2c(=O)/c(=C\N(C)C)sc12,9,/,2,/,+
Cc1cc(C)c(S(=O)(=O)/N=C2/C=C(SCC(=O)O)C(=O)c3ccccc32)cc1C,100*,/,66*,0.47,i
COCCn1c(C)cc(C(=O)CSc2nc3ccccc3c(=O)n2Cc2ccco2)c1C,78*,-27,-30,-1.5,i
CC1(C)Cc2c(sc(NC(=O)c3ccc4ncsc4c3)c2C(N)=O)C(C)(C)N1,78*,-45,-9,0.32,i
O=C(Nc1ccccc1)Nc1ccc(Cl)c([N+](=O)[O-])c1,53*,7,82*,-0.68,i
COc1cc(C=O)ccc1OCCOCCOc1ccccc1Cl,1,/,-4,1.7,i
O=C(Nc1ccc(Cl)cc1)N1CCCN(Cc2ccc(F)cc2)C1,92*,-58,/,/,i
CC(C)(C)c1ccc(Cn2c(=N)n(CC(O)c3ccco3)c3ccccc32)cc1 (stereo not drawn),100*,/,59*,-5.5,i
COc1ccc(C2C(C#N)=C(N)Oc3n[nH]c(C)c32)cc1Cn1nc(C)c([N+](=O)[O-])c1C (stereo not drawn),6,0,-3,0.38,i
CCCCNC(=S)N/N=C/c1ccc(OCC(=O)Nc2c(C)cc(C)cc2C)c(OC)c1,-1,/,26,-0.03,i
Cc1ccc(-n2nc(C)c(C3C(C#N)=C(N)OC4=C3C(=O)CCC4)c2Cl)cc1 (stereo not drawn),/,/,/,-0.07,/
Fc1ccccc1-c1nc(NCCCN2CCOCC2)c2ccccc2n1,43,22,-2,-0.35,i
O=c1c2c(nc3n1CCCCC3)-c1ccccc1CC21CCCCC1,3,-205,78*,-0.25,i
COc1ccc(-c2noc(CCC(=O)NCCCN3CCC(Cc4ccccc4)CC3)n2)cc1,100*,-49,16,-1.8,+
O=C(Nc1nc2c(s1)CCCC2)c1ccc(S(=O)(=O)N2CCCc3ccccc32)cc1,98*,35,0,0.47,i
Cc1cccc(C(=O)NC(=S)Nc2ccc(S(=O)(=O)N3CCCCC3)cc2)c1,100*,14,31,-1.9,i
SMILES,L major viab,Insulin prom inh,WT yeast gro inh,Insulin prom up,Autophagy mod
CCCc1cc2c(=O)n(NC(=O)c3nn(C)cc3[N+](=O)[O-])c(C)nc2s1,-1,25,3,0.51,i
CCOC(=O)c1c(C)n(CC(O)CN(CC)CC)c2cc(Br)c(OC)cc12 (stereo not drawn),89*,0,-8,0.14,i
COCCCNCCCCSc1ccc(Cl)cc1,95*,32,9,-1.1,i
Cc1cccc(-c2cc(N)n(-c3ccccc3)n2)c1,21,/,/,0.07,i
COc1ccc(/C=C2\COc3ccccc3C2=O)cc1OC,100*,-6,22,-0.42,i
CCNc1ccc(Br)cc(C(=O)/C=C/c2ccc3c(c2)OCO3)c1=O,33,/,28,0.27,i
COc1ccc(C[C@H]2CN3C(=NC[C@@H]3C(C)C)N2CCNC(=O)CCC2CCCCC2)cc1,34,/,0,-2.1,i
COc1ccccc1C(O)(C(=O)NN(C)c1ccccc1)c1ccccc1OC,-5,/,-10,-0.02,i
COc1ccc(/C=C/C(=O)O)cc1S(=O)(=O)N1CCC(C)CC1,/,/,/,-0.09,/
CC(Oc1ccccc1)c1ccnc2nc(N3CCOCC3)nn12 (stereo not drawn),16,/,5,-0.74,i
Cc1ccc(OCC(=O)NNC(=O)C(=O)N2CCCC2)c(C)c1,-4,38,20,0.15,i
O=C(N=Nc1c(O)[nH]c2ccccc12)c1cccc(S(=O)(=O)N2CCCCC2)c1,61*,-32,-12,0.04,i
NC(=O)c1ccsc1NC(=O)COC(=O)Cc1cccc2ccccc12,-2,11,78*,0.51,i
N#Cc1ccccc1Cn1cc(/C=C/[N+](=O)[O-])c2ccccc21,87*,-24,75,1.4,i
N#Cc1c(-c2ccco2)c2c([nH]c1=S)CCCC2,/,/,1,0.95,/
Cc1ccc(NP(=O)(Nc2ccc(C)cc2)Nc2ccc(C)cc2)cc1,58*,/,-8,-0.03,i
CC(C)(C)c1ccccc1NC(=O)Cn1c(=O)cnc2ccccc21,55*,-68,9,-0.14,i
COc1cc(/C=N/NC(=O)CC23CC4CC(CC(C4)C2)C3)cc(Br)c1OCC(=O)N(C)C,93*,15,-13,0.34,i
COc1ccccc1C(N)=S,-2,40,4,0.18,i
Cc1nc(N)nc(N)c1/C=C/C(C)(C)c1ccc(Cl)cc1,100*,0,69*,-2.1,i
Cc1c(NC(=O)CSc2nnnn2-c2ccc(F)cc2)c(=O)n(-c2ccccc2)n1C,-6,0,-2,-0.64,i
C/C(=N\NC(=O)CCc1c[nH]c2ccccc12)c1ccc([N+](=O)[O-])cc1,61*,-17,-7,-0.04,i
COc1ccc(N=C2SC(CC(=O)Nc3ccc(F)cc3)C(=O)N2Cc2ccco2)cc1 (stereo not drawn),21,/,3,-0.27,i
O=C(Cn1nc(-c2ccccc2)c2ccccc2c1=O)Nc1cccnc1,17,77*,-12,-0.24,i
Cc1cccc(C2N=C(N)Nc3nc4ccccc4n32)c1 (stereo not drawn),/,/,/,0.27,/
SMILES,L major viab,Insulin prom inh,WT yeast gro inh,Insulin prom up,Autophagy mod
COc1ccc(CCNC(=O)CN(c2cccc([N+](=O)[O-])c2)S(C)(=O)=O)cc1OC,5,-45,15,/,i
Cc1cccc(NC(=S)N/N=C2/CCCCc3ccccc32)c1,29,/,63*,-1.2,i
Cc1sc(-c2ccncc2)nc1OC(=O)c1ccc(F)cc1F,0,/,2,0.1,i
CCc1ccc(C2CC(c3cccc(Cl)c3)n3nc(N)nc3N2)cc1 (stereo not drawn),54*,60,5,/,i
O=C(Nc1nc(-c2ccccn2)cs1)C1COc2ccccc2O1 (stereo not drawn),77*,14,64,-2,i
Cc1ccc(-n2c(C)cc(/C=N/NC(=O)CN(c3ccc(C)cc3C)S(C)(=O)=O)c2C)cc1,35,0,-7,0.09,i
O=[N+]([O-])c1cccc(C(=Nc2ccccc2)NO)c1,3,-6,-10,-0.15,i

# Bioassay records from PubChem.
